A selection: hits, their analogues and other compounds. The true share with any hit is near 12%.
LASV entry inh = inhibitors of Lassa virus binding or cell entry | Potency, µM (series often up to 37.9 µM), for the others: top-dose activity change, negative = inhibition, usual class: inhibitors | hit rate 1.2% among 300,000 | AID 540256 | Lassa virus pseudotype entry inhibition, cell reporter; calls by dose curve; tested in HEK293 cells; further: potency means the concentration at half of the fitted maximal effect; on the % scale 0 is the no-effect control and ±100 the full control effect; nearly all actives have a fitted effect of over 50% in size
Cycloheximide cs = affects cycloheximide protein synthesis inhibition readout, counter-screen; cell reporter, cycloheximide protein synthesis inhibition counterscreen; max response, %; hit rate 12% among 300,000; AID 2314; in the data active means max response mostly above about 13%, no sharp cut-off; inactive means mostly below about 14%; further: read at 38.3 µM for the half of the compounds with a filed dose; 0% is about no effect
Marburg entry inh = inhibitors of Marburg virus binding or cell entry; hit rate 1.8% among 300,000; Marburg virus pseudotyped entry inhibition, cell reporter; Potency, µM (series often up to 37.8 µM), for inactives: at the highest dose activity change, negative = inhibition, actives largely listed as inhibitors; AID 540276; calls by dose curve; tested in HEK293 cells; further: potency means the concentration at half of the fitted maximal effect; on the % scale 0 is the no-effect control and ±100 the full control effect
Shiga inhibitor = Shiga toxin inhibition. inhibition, % at 38.7 µM. AID 2315. Vero cells, Shiga toxin protein synthesis inhibition reporter. hit rate 9.2% among 290,000; in the data active means inhibition mostly above about 28%, no sharp cut-off; inactive means mostly below about 43%; further: 0% is about no effect
* = called active by the depositor; ? = inconclusive; / = not tested or not shown; + = active, no number; [ ] = another dose, or the depositor's remark.

SMILES	LASV entry inh	Cycloheximide cs	Marburg entry inh	Shiga inhibitor
Cc1ccccc1OCC(=O)OCC(=O)c1ccc(OCc2ccccc2)cc1	?	59*	?	81*
N#C/C(=N\Nc1ccccc1[N+](=O)[O-])C(=N)N1CCCCC1	?	31*	?	67*
CCCc1cc(=O)[nH]c(SCc2nc3ccc([N+](=O)[O-])cc3[nH]2)n1	0%	-5	26%[46.1 µM]	-10
O=C(Cc1ccccc1[N+](=O)[O-])Nc1ccc2c(c1)OCCO2	?	55*	-10%	89*
OCC[C@@H]1C[C@H](O)[C@@H](O)[C@]2(OCc3ccccc32)O1	/	2	/	-8
O=C(OCc1cnc(Cl)s1)c1cccs1	11%[46.1 µM]	3	14%[46.1 µM]	-7
O=C(CSc1nc2ccc(NC(=O)c3ccccc3C(=O)O)cc2s1)Nc1ccc(F)c([N+](=O)[O-])c1	?	25	?	30*
CCc1ccccc1NC(=O)NC1CCCCC1	-6%	14*	31%	13
COc1ccc(C2=N[C@H](c3ccccc3)CO2)cc1	/	37	/	+
O=C(Nc1nccs1)Oc1ccccc1	2%	13	5%	14
Cc1cc(/C=N/n2c(COc3ccccc3)nc3ccccc3c2=O)c(O)c([N+](=O)[O-])c1	?	6	?	51
COc1ccc(NC(=O)c2coc(C)c2)cc1	19%[46.1 µM]	29*	?	54*
Cc1ccc(NC(=S)Nc2nc(CC(=O)Nc3ccccc3)cs2)cc1	4%	14*	-22%	15
O=C1c2cccc(OCC(=O)N3CCCc4ccccc43)c2CCN1Cc1ccc(F)cc1	?	2	?	20
CCCCc1ccc(C2C(C#N)=C(N)SC(N)=C2C#N)s1	/	1	0%	2
CCCCNC(=O)Cc1ccc(C)cc1	1%	0	-12%	21
CCCCOC(=O)Nc1ccc(C(=O)OCCC)cc1	?	29*	11%	134*
O=c1c2sc3ccccc3c2[nH]c(=S)n1CCN1CCOCC1	8%	3	?	39
CCc1nnc(NC(=O)c2cc(-c3ccccn3)nc3ccc(Br)cc23)s1	3%	-2	21%	-8
COc1ccc(-c2csc(-n3cccn3)n2)cc1	?	62*	19%	66*
CCCOc1ccc(CSc2ncn[nH]2)cc1	-6%	30*	7%	68*
Cc1ccc(-n2ncc(C(=O)NCc3ccccc3C)c2-n2cccc2)cc1	3%[46.1 µM]	/	/	/
COc1ccc(OC)c(CCNC(=O)CCn2c(=O)c3cccn3c3cccnc32)c1	4%[46.1 µM]	/	/	/
CCc1c(C(=O)Nc2cc(C)ccc2OC)[nH]c(C)c1C(C)=O	-1%	-2	?	-8
CC(=O)NS(=O)(=O)c1ccc2sc(C)nc2c1	/	-3	/	0
SMILES	LASV entry inh	Cycloheximide cs	Marburg entry inh	Shiga inhibitor
Cc1cc2ccccn2c1C(=O)Nc1ccc(Cl)cc1	?	18*	?	73*
CCOc1ccc(NC(=O)c2cccc(OC(=S)N3CCOCC3)c2)cc1	0%	11*	-18%[46.1 µM]	5
CCOC(=O)C1(Cc2cccc(F)c2)CCN(Cc2cnn(CC)c2C)CC1	?	-5	?	-12
O=C1CSC(=Nc2ccccc2Cl)N1	17%	16*	8%	23
Cc1c(C(=O)Nc2ccc(Cl)cc2)c2ccccn2c1CCc1ccncc1	-21%	28*	?	39*
C=CCN1N=C(/C=C/c2ccc(C)cc2)CCC1=O	1%	35*	?	92*
CCCCCCc1nc2ccccc2c(=O)n1NC(=O)c1c(O)c2cccc3c2n(c1=O)CCC3	/	-5	0%	-12
Cc1noc(C)c1CSc1nnc2ccccn12	6%	-3	5%	-23
CC1(c2ccc3c(c2)OCCCO3)NC(=O)N(CC(=O)NCCc2ccccc2)C1=O (stereo not given)	7%	/	0%	/
COc1ccc(NS(=O)(=O)c2ccc3c(c2)CCN3C(=O)CCC(=O)O)cc1Cl	30%[46.1 µM]	/	12%[46.1 µM]	/
CCc1ccc(NC(=O)Cc2ccc(OC)cc2)cc1	4%	28*	11%	41*
CCOC(=O)c1[nH]c2ccccc2c1NC(=O)c1ccc(OC)c(OC)c1	7%[46.1 µM]	/	-3%[46.1 µM]	/
O=[N+]([O-])c1ccc(Nc2ccc3ccccc3c2)nc1	24%	45*	-21%	89*
O=[N+]([O-])c1ccc(Cl)c(/C=N/Nc2nc(N3CCOCC3)nc(N3CCOCC3)n2)c1	-13%	10	0.052µM*	-10
O=C(Nc1nc2c(Cl)cccc2s1)C1CC1	/	15	/	27
O=C(O)Cc1sc(NCCc2ccccc2)nc1-c1ccc(F)cc1	3%	9	0%[46.1 µM]	34
COc1cc2c(cc1NC(=O)CN1C(=O)NC3(CCc4ccccc43)C1=O)oc1ccccc12 (stereo not given)	?	-2	12µM*	-17
Cc1nn(C)cc1C(C)NC(=O)c1cc(COc2c(F)cccc2F)on1 (stereo not given)	/	7	/	-7
